Activity calls are given as the source filed them. Rule for the calls: active = hit-call score of the fitted dose curve at least 0.9, where 1 is the maximum; inactive = score below 0.9.
read-out: Cytochrome P450 (CYP24A1_1), CYP24A1 (gene 1591); experiment: LTEA_HepaRG_CYP24A1_1: Life Technologies and Expression Analysis (LTEA) Assay for Cytochrome P450 (CYP24A1_1) using HepaRG (AID 2283671); settings: mRNA level, 48 h; actives raise or lower the signal
Protocol: LTEA_HepaRG is a cell based, multiplexed-readout assay that uses HepaRG, a human liver cell line, with measurements taken at 48 hours after chemical dosing on a 96-well plate.LTEA_HepaRG_CYP24A1_1 is one of 102 assay component(s) measured in the LTEA HepaRG cell culture assay. It is a marker of NR mediated metabolism.Data from the assay component LTEA_HepaRG_CYP24A1_1 was analyzed into 1 endpoint. This assay endpoint, LTEA_HepaRG_CYP24A1_1, was analyzed with bidirectional fitting relative to DMSO as the negative control and baseline of activity. Using a type of inducible reporter, measures of mRNA induction for gain or loss-of-signal activity can be used to understand regulation of transcription factor activity. To generalize the intended target to other relatable targets, this assay endpoint is annotated to the cyp intended target family, where the subfamily is xenobiotic metabolism.
A total of 1060 chemcials from the ToxCast library were tested in eight-point concentration-response experiments. Cell culture and cytotoxicity assays were conducted at Thermo Fisher Scientific's Custom Services facility (Madison, WI). A single lot of human HepaRG cells (Thermo Fisher Scientific, Frederick, MD) was used for the cell culture experiments. 96-well format collagen type I coated plates of human HepaRG cells were prepared using established methods. Briefly, cryopreserved HepaRG cells were thawed, plated at a density of approximately 100,000 cells/well in HepaRG Thaw, Plate, and General Purpose media (HPRG770, Thermo Fisher Scientific), and incubated for 48 hours. 0.5% DMSO was selected as vehicle control to balance the requisite need of DMSO in HepaRG cultures to maintain differentiation (for example, baseline metabolism, proportions of hepatocytes vs. cholangiocytes), while enabling further hepatic receptor pathway activation (for example, PXR and CAR) in response to chemical exposure. 48 hours after plating, the culture medium was replaced with HepaRG Serum-Free Incudtion Media. Cells were exposed to each test chemical in duplicate and maintained in CO2 incubators for another 48 hours. Chemical plates were thawed to room temperature and 200x concentrations of treatment groups were prepared. 8-point conentration-reponse curves were made with the highest exposure at 100 uM, followed by half-log dilutions, all in 0.5% DMSO. Each test plate contained variouse controls, induction positive controls (1mM phenobarbital), cytotoxicity positive controls ([…] aflatoxin B1), vehicle controls (0.5% DMSO), and total lysis controls (0.5% DMSO). Cell morphology images were taken using an Essen IncuCyte FLR automated microscope, with six 96-well plates imaged in about 24 minutes. Images were captured and exported and JPEG files. Spent culture media was transfered to black-well plates for the LDH assay, and remaining media was sorted at -80 C for later use. Cells were treated with RLT buffer and frozen until shipped for gene expression analysis. Total RNA was isolated from the cell suspension in 75 uL of Buffer RLT (Qiagen, Germantown, MD 20874) by Quintiles/Expression Analysis (Durham, NC) using a custom isolation procedure. Total RNA from each plate well was transferred to a preamplification plate. Fluidigm's 96.96 Dynamic ArrayTM (Fluidigm, Amsterdam, the Netherlands) technology was used for gene expression analyses by quantitative reverse transcription polymerase chain reaction (qRT-PCR, performed by Quintiles/Expression Analysis, Durham, NC)89. Standard TaqManTM Assays (Applied Biosystems/ThermoFisher Scientific, Foster City, CA) were used to assess the expression of 93 genes selected based on their selectivity and sensitivity to important hepatic receptors known to be modulated by environmental chemicals; importance in human hepatocyte functionality; and hepatotoxicity. […]

Compound | outcome | AC50
ClC1=C(Cl)C2(Cl)C3C(Cl)C=CC3C1(Cl)C2(Cl)Cl (stereo not given) | inactive | –
CC(C)COC(=O)c1ccccc1C(=O)OCC(C)C | inactive | –
Nc1ccc(Cl)cc1N | – | 30.8 µM (active)
O=[N+]([O-])C(Br)(CO)CO | inactive | –
Cc1ccc([N+](=O)[O-])cc1 | inactive | –
CCN(CC)CCO | inactive | –
C[C@]12C=CC3=C4CCC(=O)C=C4CC[C@H]3[C@@H]1CC[C@@H]2O | inactive | –
CO[C@@H]1[C@H](OC(=O)NC(=O)CCl)CC[C@]2(CO2)[C@H]1[C@@]1(C)O[C@@H]1CC=C(C)C | inactive | –
CN(C)C(=O)Nc1ccc(Cl)cc1 | inactive | –
C1=Cc2cccc3cccc1c23 | inactive | –

From PubChem BioAssay (EPA / NIEHS)
